Experimental data as given in PubChem BioAssay AID1259421 (Broad Institute, 2018).
“And” between values parts separate entries of the source, which are not always exact repeats. Identical values can stand only once. Out of some 6,400 compounds screened, about 610 (9.5%) were called active. No stated cut-off is given here; in the data, active means activity change below about -70%; inconclusive means no clear call, values can overlap the other calls; inactive means above that. Many of the other results were omitted from the sample, so actives are more common in it than they were. The source holds several records for some structures; these can differ, active in one and inactive in another.

Assay: Toxoplasma gondii ME49Luc growth in HeLa cells, luciferase, no IFN-y, primary screen (AID 1259421)
Details: T. gondii ME49Luc in HeLa, 72 h, stronger effect = lower value, concentration not given here

SMILES	activity change, negative = inhibition
c1ccc(CNc2ncnc3ccccc23)cc1	-3.07% (inactive)
NC1(C(=O)O)CC1	13.6% (inactive)
Nc1ncnc2nc[nH]c12	5.62% (inactive)
CC1(C)O[C@@H]2CC3C4CCC5=CC(=O)C=C[C@]5(C)[C@@]4(F)[C@@H](O)C[C@]3(C)[C@]2(C(=O)CO)O1 (stereo partly drawn)	-0.643% (inactive)
C[C@H](NC(=O)C(C)(C)Oc1ccc(C(F)(F)F)cn1)[C@@H](Cc1ccc(Cl)cc1)c1cccc(C#N)c1	-17.6% (inactive)
COc1cc(OC)c2c(c1)OC(c1ccccc1)CC2=O (stereo not drawn)	34.9% (inactive)
CC(C)[C@H](NS(=O)(=O)c1ccc(-c2ccc(Br)cc2)cc1)C(=O)O	4.75% (inactive)
CN(C)c1nc(N)c(C(=O)Nc2cccnc2)nc1Cl	157% (inactive) and 219% (inactive)
Fc1cc(-c2cccc3ncc(-c4cnn(C5CCNCC5)c4)nc23)cc(F)c1CN1CCOCC1	6.9% (inactive)
N=[N+]=CC(=O)CC[C@H](N)C(=O)O	0.432% (inactive)
CS(=O)(=O)N1CCN(Cc2cc3nc(-c4cccc5[nH]ncc45)nc(N4CCOCC4)c3s2)CC1	-19.3% (inactive)
O=C(O)c1cc2cc(Cl)ccc2[nH]1	10.5% (inactive)
OC1(c2ccc(Cl)c(C(F)(F)F)c2)CCN(CCCC(c2ccc(F)cc2)c2ccc(F)cc2)CC1	-65.8% (inactive) and -91.8% (active)
Clc1ccc(N/N=C(\c2ccccc2)c2ccccn2)nc1	31.4% (inactive)
NC1=NCN([C@H]2C[C@@H](O)[C@@H](CO)O2)C(=O)N1	13.9% (inactive)
CC(C)(C)Sc1c(CC(C)(C)C(=O)O)n(Cc2ccc(Cl)cc2)c2ccc(OCc3ccc4ccccc4n3)cc12	12.6% (inactive)
COc1ccc(C(=O)c2ccc(C)cc2)c(O)c1	154% (inactive) and 98.7% (inactive)
Cc1ccccc1N=Nc1ccc(NC(=O)c2ccnn2C)c(C)c1	-4.39% (inactive)
Cc1ccc2c(Br)cc(Br)c(OC(=O)c3ccccc3)c2n1	-89.9% (active)
O=C(/C=C/c1ccccc1)c1ccc(O)cc1	-8.89% (inactive)
O=C(O)C1=CC(O)C(O)[C@H](O)C1 (stereo partly drawn)	-17.2% (inactive)
CN1CCN(C2=Cc3ccccc3Oc3ccc(Cl)cc32)CC1	-2.4% (inactive) and 14.5% (inactive)
Cc1nc(NC(=O)N2CCC[C@H]2C(N)=O)sc1-c1ccnc(C(C)(C)C(F)(F)F)c1	-3.31% (inactive)
Cc1cn(-c2cc(NC(=O)c3ccc(C)c(Nc4nccc(-c5cccnc5)n4)c3)cc(C(F)(F)F)c2)cn1	-85.2% (active) and -76.5% (active)
CS(=O)(=O)Oc1ccc2c(NC(N)=O)c(C(=O)c3ccc(Cl)cc3Cl)oc2c1	6% (inactive) and -81.6% (active)

SMILES	activity change, negative = inhibition
Cc1cc(Nc2cc(N3CCN(C)CC3)nc(Sc3ccc(NC(=O)C4CC4)cc3)n2)n[nH]1	-15.4% (inactive) and -14.2% (inactive) and -8.95% (inactive)
CN1CC[C@@H](c2c(O)cc(O)c3c(=O)cc(-c4ccccc4Cl)oc23)[C@@H]1CO	-78.4% (active)
S=c1[nH]c2ccccc2s1	14.8% (inactive) and 4.19% (inactive)
O=C(O)c1ccc(-c2c[nH]c3ncc(-c4ccccc4)cc23)cc1C1CCCC1	-82.2% (active)
c1ccc2[nH]c(-c3nc4ccccc4[nH]3)nc2c1	156% (inactive)
O=C(CN1CCNCC1)NC1CCCCC1	-5.36% (inactive)
O=c1c2cc(O)c(O)cc2oc2cc(O)c(C3O[C@H](CO)[C@H](O)[C@@H](O)[C@H]3O)c(O)c12 (stereo partly drawn)	3.15% (inactive)
COc1c(C)c2c(c(O)c1C/C=C(\C)CCC(=O)OCCN1CCOCC1)C(=O)OC2	-75.2% (active) and -92% (active)
Cc1cc(CC(C)CC(C)(C)C)n(O)c(=O)c1 (stereo not drawn)	-84.1% (active)
C=C1[C@H]2CC[C@@]3(C)[C@H](c4ccoc4)OC(=O)C[C@]13O[C@H]1C[C@H](O)C(C)(C)[C@H](CC(=O)OC)[C@]12C	-4.68% (inactive)
O=C(CCc1ccc(O)cc1)c1c(O)cc(O)cc1O[C@@H]1O[C@H](CO)[C@@H](O)[C@H](O)[C@@H]1O	6% (inactive)
O=C(NS(=O)(=O)c1ccc(Br)s1)c1ccc(Cl)cc1Cl	15.3% (inactive)
COc1ccc(Cl)cc1C(=O)NCCc1ccc(C(=O)O)cc1	10.3% (inactive)
CCC[C@@]1(CCc2ccccc2)CC(=O)C([C@H](CC)c2cccc(NS(=O)(=O)c3ccc(C(F)(F)F)cn3)c2)C(=O)O1 (stereo partly drawn)	10.4% (inactive)
C[C@H]1CC2C([C@@H](O)C[C@@]3(C)C2CC[C@]3(O)C(=O)COC(=O)CCC(=O)O)[C@@]2(C)C=CC(=O)C=C12 (stereo partly drawn)	5.48% (inactive) and 3.76% (inactive)
COC(=O)C(c1ccccc1Cl)N1CCc2sccc2C1 (stereo not drawn)	6.54% (inactive)
Cc1cccc(-c2[nH]c(C(C)(C)C)nc2-c2ccc3c(c2)OCO3)n1	-75.7% (active)
Cc1cn([C@H]2O[C@@H](CO)[C@H](O)[C@@H]2F)c(=O)[nH]c1=O	14.2% (inactive)
C#CC1(OCC(O)CN2CCN(c3cccc(C(F)(F)F)c3)CC2)CCCCC1 (stereo not drawn)	-34.5% (inactive)
Clc1ccc(CCCOCCCN2CCCCC2)cc1	2.37% (inactive)
COc1ccc(CCCOC(Cn2ccnc2)c2ccc(OC)cc2)cc1 (stereo not drawn)	-72.3% (active)
CC1(C)[C@@H](O[C@H]2O[C@H](C(=O)O)[C@@H](O)[C@H](O)[C@@H]2O[C@@H]2O[C@H](C(=O)O)[C@@H](O)[C@H](O)[C@H]2O)CC[C@@]2(C)[C@H]3C(=O)C=C4[C@@H]5C[C@@](C)(C(=O)O)CC[C@]5(C)CC[C@@]4(C)[C@]3(C)CC[C@@H]12	5.63% (inactive)
Cc1cc(S(=O)(=O)O)c2c(C)ccc(C(C)C)cc1-2	0.707% (inactive)
CON(C)C(=O)N1N=C(c2cc(F)ccc2F)S[C@@]1(CCCN)c1ccccc1	-53.7% (inactive)
NC1CCN(c2cccc(Cl)n2)CC1	10.9% (inactive) and -8.3% (inactive)

SMILES	activity change, negative = inhibition
Clc1ccc(CO/N=C(\Cn2ccnc2)c2ccc(Cl)cc2Cl)c(Cl)c1	-81.5% (active) and 40% (inactive)
O=c1cc(-c2ccc(O)cc2)oc2cc(O[C@@H]3O[C@H](CO)[C@@H](O)[C@H](O)[C@H]3O[C@@H]3OC[C@](O)(CO)[C@H]3O)cc(O)c12	-2.43% (inactive)
CC1=C(SCCO)C(=O)c2ccccc2C1=O	29.8% (inactive)
CC(=O)Nc1nc(C)c(-c2ccc(Cl)c(S(=O)(=O)NCCO)c2)s1	-78.9% (active)
N[C@H](Cc1cnc[nH]1)C(=O)O	2.37% (inactive)
O=[N+]([O-])c1nccn1CC(O)CN1CCCCC1 (stereo not drawn)	-0.914% (inactive)
O=C(/C=C/c1ccccc1)NC(NC(=S)Nc1cccc2cccnc12)C(Cl)(Cl)Cl (stereo not drawn)	0.586% (inactive)
CCN(Cc1ccccc1)C(=O)Cn1c(=O)n(C)c2cnc(-c3ccccc3)nc21	9.96% (inactive)
O=C1N[C@@H]2[C@@H](O)[C@@H](O)[C@H](O)[C@@H](CO)N2C1=O	11.7% (inactive)
CC[C@H](C)[C@H]1O[C@]2(CC[C@@H]1C)C[C@@H]1C[C@@H](C/C=C(\C)[C@@H](O[C@H]3C[C@H](OC)[C@@H](O[C@H]4C[C@H](OC)[C@@H](O)[C@H](C)O4)[C@H](C)O3)[C@@H](C)/C=C/C=C3\CO[C@@H]4[C@H](O)C(C)=C[C@@H](C(=O)O1)[C@]34O)O2	-65% (inactive) and -79.5% (active)
CCOc1cc(/C=C(/C#N)C(N)=O)cc(CSc2ccccc2)c1O	32.6% (inactive)
CS(=O)(=O)NC(=O)CCC/C=C\C[C@H]1C(=O)C[C@@H](O)[C@@H]1/C=C/[C@@H](O)COc1ccccc1	0.217% (inactive)
CCC(C)[C@H]1O[C@]2(CC[C@@H]1C)C[C@@H]1C[C@@H](C/C=C(\C)[C@@H](OC3C[C@H](OC)C(O[C@H]4C[C@H](OC)[C@@H](O)[C@H](C)O4)[C@H](C)O3)[C@@H](C)/C=C/C=C3\CO[C@@H]4[C@H](O)C(C)=C[C@@H](C(=O)O1)[C@]34O)O2 (stereo partly drawn)	-67.1% (inactive)
C[C@]12CCC(=O)C=C1CCC1C2[C@@H](O)C[C@@]2(C)C1CC[C@]2(O)C(=O)COC(=O)CCC(=O)O (stereo partly drawn)	-4.51% (inactive) and -4.05% (inactive)
COC[C@@H](c1ccc(C(F)(F)F)cc1)N1CCN(C2(C)CCN(C(=O)c3c(C)ncnc3C)CC2)C[C@@H]1C	5.59% (inactive)
O=C(O)COCCN1CCN(C(c2ccccc2)c2ccc(Cl)cc2)CC1 (stereo not drawn)	2.12% (inactive) and -3.65% (inactive)
Cc1nnc(SCC2=C(C(=O)O)N3C(=O)[C@@H](N)[C@H]3SC2)s1	2.53% (inactive)
COc1cc2c(cc1OC)[C@@H]1CC(=O)[C@@H](CC(C)C)CN1CC2	11.3% (inactive) and 8.82% (inactive)
CC(C)(C)C(=O)OCOP(=O)(COCCn1cnc2c(N)ncnc21)OCOC(=O)C(C)(C)C	-84.5% (active) and -86.9% (active)
COc1cc2c(cc1OC(C)C)[C@H](c1ccc(Cl)cc1)N(c1ccc(N(C)CC3CCC(N4CCN(C)C(=O)C4)CC3)cc1)C(=O)C2 (stereo partly drawn)	-56.4% (inactive)
O=C(O)CN(CCN(CC(=O)O)CC(=O)O)CC(=O)O	1.89% (inactive)
C=C[C@]1(C)C[C@@H](OC(=O)CSC2C[C@H]3CC[C@@H](C2)N3C)[C@]2(C)[C@H](C)CC[C@]3(CCC(=O)[C@H]32)[C@@H](C)[C@@H]1O (stereo partly drawn)	-18.6% (inactive)
CN(C)C(=N)N=C(N)N	11% (inactive) and -0.508% (inactive)
